Most compounds without a hit are left out; they make up all but 4.2% or so of the library.
ssDAF12 agonist – S. stercoralis DAF-12 nuclear receptor activators, primary screen, cell-based, luminescence, HEK293, GRIP1 co-expression, lit1-tk-luc; Nuclear hormone receptor DAF-12 (Strongyloides stercoralis); HEK293 ssDAF-12/GRIP1 lit1-tk-luc reporter; % of 3 µM dafachronic acid response; activation, % at 6.8 µM; 370,000 compounds, 1% hits; AID 652126, 2013;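 active = activation above the mean over all tested compounds plus 3 SD, cut at about 0.9% in these data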
hcDAF-12 act – H. contortus DAF-12 nuclear receptor activators, primary screen, cell-based, luminescence, HEK293, lit1-tk-luc reporter; HEK293 hcDAF-12 lit1-tk-luc reporter; 0% DMSO, 100% Δ7-dafachronic acid; activation, % at 6.8 µM; 370,000 compounds, 1.4% hits; AID 652067, 2013;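 active = activation above the mean of all tested compounds plus 3 SD, cut at about 5.5% in these data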
hgDAF12 agonist – H. glycines DAF-12 receptor agonists, primary screen, cell-based, luminescence, HEK293, GAL4 fusion, UAS-luciferase; HEK293 GAL4-hgDAF12 UAS-luciferase reporter, agonist luminescence; normalized to butyrate control; activation, % at 6.8 µM; 370,000 compounds, 1.8% hits;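 active = activation above a cutoff set at the mean of all screened compounds plus 3 SD, cut at about 10% in these data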
DAX1 inh – DAX1 (NR0B1) inhibitors on StAR promoter, primary screen, cell-based, luminescence, SF-1 (NR5A1), full-length DAX-1 | HEK293T StAR-luciferase reporter, SF-1/DAX-1 repression relief | inhibition, % at 6.8 µM | 370,000 compounds, 1.1% hits;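 active = inhibition above the mean over all tested compounds plus 3 SD, cut at about 3.6% in these data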;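 note: higher inhibition means more luminescence from relief of DAX-1 repression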
SMARCA2 activ – SMARCA2 (BRM) function activators, primary screen, cell-based, luminescence, high throughput; MG213 cells, MMTV-luciferase reporter, dexamethasone, overnight; activation, % at 9.1 µM; 370,000 compounds, 1% hits; AID 652017, 2013; in the data active = activation above about 7.8%
A number is an active result; . = inactive; / = no result given.

SMILES | ssDAF12 agonist | hcDAF-12 act | hgDAF12 agonist | DAX1 inh | SMARCA2 activ
Cc1cccc(C)c1N1C(=O)c2ccccc2NC(=O)C1C(=O)NCCc1ccccc1 (stereo not drawn) | . | . | . | . | .
COc1ccc(OC)c(C2c3[nH]c4ccccc4c3C[C@H]3C(=O)N(C4CC4)CC(=O)N23)c1 (stereo partly drawn) | . | 5.8 | . | . | .
O=C1NC[C@@H](CCCCN2C[C@H](Cc3ccccc3)N(CCc3ccc(O)cc3)C(=O)C2=O)N(CC2CCCCC2)C1=O | . | . | . | . | .
c1ccc2c(Nc3nnc(-c4ccncc4)s3)cccc2c1 | . | . | 10.5 | . | .
Cc1nc(NC(=O)c2ccccc2)sc1-c1cc(C(=O)N2CCOCC2)nn1Cc1ccccc1 | . | . | . | . | .
C[C@@H]1CN([C@@H](C)CO)C(=O)CCCn2cc(nn2)CO[C@H]1CN(C)C(=O)CCC(F)(F)F | . | . | . | . | .
COc1cccc(NC(=O)C(=O)NCCCN2CCCC2=O)c1 | . | . | . | 3.8 | .
COC(=O)CNC(=O)c1cc(OC)cc(OC)c1 | . | . | . | 3.8 | .
COc1ccc(NC(=O)Nc2nccs2)cc1 | . | . | 11 | . | .
OCCC1CN(Cc2cc(F)ccc2-n2cccn2)CCN1C1CCCC1 (stereo not drawn) | 1.7 | . | . | . | .
CCC(C)CNC(=O)c1cn(C(C)c2ccccc2)nn1 (stereo not drawn) | . | . | . | . | .
COc1ccc(CCN(Cc2cccs2)S(=O)(=O)c2ccc(C)s2)cc1OC | . | . | . | . | .
N#CCC[C@H]1CC[C@]2(CCCN(c3ccccc3)C2)O1 | . | . | . | . | .
Nc1cc2sc(-c3ccc(C(=O)O)cc3)nc2cc1Cl | . | . | . | . | .
Nc1c(C(=O)Nc2cccc(C(=O)O)c2)sc2nc3c(cc12)CCCC3 | . | . | 11.1 | . | .
CC1(C)CC(=O)C=C(Nc2ccccc2NC(=O)c2cc(F)cc(F)c2)C1 | . | . | . | . | .
COc1ccccc1C(=O)NC(C)C(c1cccs1)N1CCOCC1 (stereo not drawn) | 1.7 | . | . | . | .
COC(=O)C[C@@H]1CC[C@@H](NC(=O)C2CCC2)[C@@H](CO)O1 | . | . | . | . | .
CCC(CC)CN1CCC(CN2C(=S)NC[C@@H]2Cc2ccccc2)CC1 | . | . | . | . | .
COc1ccc(CC(=O)NCC(=O)N/N=C/c2sccc2C)cc1 | . | 6.4 | . | . | .
O=C(Nc1ccccc1)OC1CC2CC1[C@H]1CCCCN1[C@H]2Cc1ccccc1 (stereo partly drawn) | . | . | . | . | .
C=CCOc1ccc(/C=C/C(C)=N\O)cc1 | . | . | . | 3.9 | .
O=C(O)CCS(=O)(=O)Cc1ccccc1Cl | . | . | . | . | .
O=C(O)CC1COc2ccccc2N1C(=O)c1ccccc1Cl (stereo not drawn) | 1.5 | . | . | . | .
CC(/C=N/NC(=O)c1c(Br)cnn1C)=C\c1ccccc1 | . | . | . | . | .
SMILES | ssDAF12 agonist | hcDAF-12 act | hgDAF12 agonist | DAX1 inh | SMARCA2 activ
Cc1cccc(Nc2nc(-c3sc(C)nc3C)cs2)c1 | . | . | . | . | .
COC(=O)[C@]12C[C@H](CC(=O)NCC3CCCCC3)C(=O)N(Cc3ccccc3)C1=C[C@H](C(C)(C)C)O[C@@H]2C | . | . | . | . | .
Cc1cc(C(=O)CSc2n[nH]c(N)n2)c(C)n1-c1cccc(F)c1 | . | . | . | . | .
Cc1c(-n2c(O)c(C3=c4ccccc4=NC3=O)sc2=S)c(=O)n(-c2ccccc2)n1C | . | 5.6 | . | . | .
CSCc1nc2sc(C(=O)Nc3nc(C)cs3)c(C)c2c(=O)[nH]1 | . | . | 12 | . | .
CN1CCS/C1=C/C=C1\SC(=S)N(CC(=O)O)C1=O | . | . | . | . | .
Cc1cccc(NC(=O)c2ccoc2C)n1 | . | . | . | . | .
CC(C)C[C@H]1COc2cccc(F)c2S(=O)(=O)N1Cc1cn(CCC2OCCCO2)nn1 | . | . | . | . | .
COc1ccc(OCC(=O)NCC(c2cccs2)N2CCOCC2)cc1 (stereo not drawn) | . | . | . | . | .
O=C(Nc1ccc(Cl)cc1)c1ccc2ncsc2c1 | . | . | . | . | .
CN1CCN(CC(O)COc2ccccc2)CC1 (stereo not drawn) | . | . | 13 | . | .
Cc1cccc(OCC(=O)Nc2cc(C)ccc2O)c1 | 1.1 | . | . | . | .
CCc1ccc(O)c(-c2cc(C(=O)Nc3cccnc3)[nH]n2)c1 | . | . | 12 | 3.8 | .
CCCCC(CC)c1nnc(NC(=O)c2cccs2)s1 (stereo not drawn) | . | . | . | . | .
CCN1CC=C2C(C#N)=C(N)C(C#N)(C#N)C(CCc3ccccc3)C2C1 (stereo not drawn) | 1.0 | . | . | . | .
CC1Oc2ccccc2OC1C(=O)Nc1ccccn1 (stereo not drawn) | . | 6.3 | . | . | .
O=C(Nc1nnc(C2CC2)s1)c1cccs1 | . | . | . | 3.8 | .
Cc1cc(NC(=O)CSc2nc(N)c(NC(=O)c3ccccc3F)c(=O)[nH]2)no1 | 0.9 | . | . | . | .
CCCCCCCCN1C(=O)[C@@H](CC(=O)N2CCCCC2)C[C@@]2(C(=O)OC)C1=C[C@H](COCc1ccccc1)O[C@@H]2C | . | 5.8 | . | . | .
O=C(NCCCN1CCOCC1)c1ccccc1N1C(=O)[C@@H]2Cc3c([nH]c4ccccc34)C(c3ccccc3)N2C1=O (stereo partly drawn) | . | 5.8 | . | . | .
CC1S/C(=N/N=C2CCC(C(C)(C)C)CC2)NC1=O (stereo not drawn) | . | . | 12 | . | .
S=C(Nc1ccccc1Cl)N1CCC(c2ccccc2)C1 (stereo not drawn) | . | . | 11 | . | .
Cc1[nH]nc(Nc2ccc(Br)cc2)c1[N+](=O)[O-] | 1.3 | . | 11.9 | . | .
COC(=O)[C@]12C[C@H](CC(=O)NCc3ccc(C)o3)C(=O)N(CCC3=CCCCC3)C1=C[C@H](C1CCCC1)O[C@@H]2C | . | . | . | . | .
Cc1cc(C(=O)N2CCC(CO)(Cc3cccc(C(F)(F)F)c3)CC2)n[nH]1 | . | . | . | . | .
Cc1cccc(/C=C/c2ccccc2)n1 | . | . | 10.8 | . | .
CSCc1ccc(C(=O)NCCSc2ccc(Br)cc2)cc1 | . | . | . | 4.1 | .
